ClpP mod – qHTS Assay for Activators of ClpP. ATP-dependent Clp protease proteolytic subunit (Bacillus subtilis (strain 168)), P80244. purified B. subtilis ClpP, FRET peptide cleavage, 20 min. Potency, µM (doses to about 57.5 µM). 340,000 compounds, 1.9% hits. AID 651965, 2013; active means well fitted falling curve with a large enough effect; inconclusive means small, poorly fitted or top-dose-only effect; inactive means no such curve, though single readings can be large or run the other way; further: the source files actives as falling curves though it sought activators and does not explain the sign; nearly all actives have a fitted effect of over 65% in size
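ClpP 10 microg/mL final, pH 8 Tris/KCl buffer with BSA, glycerol, Tween-20; compound pinned in; FRET-FV substrate; RT 20 min; Ex320/Em430; ΔFRET vs ADEP 5.8 microM, DMSO, no enzyme.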
LDHA block – blocks human lactate dehydrogenase A; purified LDHA, NADH/diaphorase-resazurin fluorescence; stronger effect = lower value; P00338; AID 1347041; activity change, % (values are at about 110 or 230 µM); 480,000 compounds, 0.15% hits; in the data active means activity change below about -30%; inconclusive means mostly about -25% to -30%
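Remaining NADH was detected by diaphorase (0.133 mg/mL) converting 37 µM resazurin to fluorescent resorufin, read at 0 and 20 minutes. The preceding 5-minute room-temperature reaction used 2 nM LDHA, 0.2 mM sodium pyruvate and 0.06 mM NADH at pH 7.4.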
p53 reactivator – mutant p53 re-activation in reporter cells. H1299 p53-A138V BP100-luciferase reporter, luminescence, 24 h. Potency, µM (top dose mostly 92.2 µM), hits mostly activators. 320,000 compounds, 0.063% hits; further: nearly all actives have a fitted effect of over 45% in size
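p53-null H1299 cells stably carrying temperature-sensitive p53-A138V and a BP100-luciferase reporter were pinned with compounds (4-point, 1:5 series) and held 24 hrs at 37 deg C. Luminescence was read 10 min after detection reagent.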
HEK293 tox – cytotoxicity counter-screen for GLP-1 receptor inverse agonists. HEK293 cAMP-luciferase reporter cells, luminescence, 24 h. Potency, µM (series often up to 38.3 µM), most hits filed as inhibitors. 410,000 compounds, 0.13% hits. AID 624418;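 further: loss of luciferase light is scored as toxicity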
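Luminescence readout: signal drop marks cytotoxicity. Plated cells grew 12 h at 37 °C, 5% CO2, received 23 nL compound for 24 h, then got luciferase reagent, read after 12 min at RT.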
GLP1R inv ag – acts as inverse agonist at human GLP-1 receptor | P43220 | HEK293 GLP-1R CRE-luciferase, luminescence, 24 h; GLP-1R form is constitutively active | Potency, µM (series often up to 38.3 µM), usual class: inhibitors | 410,000 compounds, 1.6% hits | AID 624417; further: nearly all actives have a fitted effect of over 55% in size
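Constitutively active GLP-1R drives a cAMP-responsive luciferase in stably transfected HEK293 cells; test compounds are added after overnight (12 h) attachment and left 24 hr, and signal loss in luminescence marks inhibition.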
GLP-1R agonist – agonists of human GLP-1 receptor; Potency, µM (top dose mostly 45.6 µM), hits mostly activators; 380,000 compounds, 0.007% hits; HEK293 GLP-1R CRE-luciferase, luminescence, 4-6 h; cells express a hypersensitive GLP-1R form
Of the large screens only hits and unclear results are named; the others gave an inactive call. Only some compounds are listed: those with a hit (about 2.9% of all), similar ones and a draw of the others. Unless noted, the call rests on the fitted dose curve; in most records, active means well fitted curve in the direction sought with a large enough effect; inconclusive means small, poorly fitted or top-dose-only effect, or another doubt; inactive means no such curve, though single readings can be large; an effect the other way counts as inactive or inconclusive.

CCN(CC)CC(=O)Nc1c(C)cc(C(C)(C)C)cc1C	p53 reactivator inconclusive, GLP1R inv ag inconclusive
CC(C)(C)NC(=O)NC(=O)CN1CCN(C(c2ccccc2)c2ccccc2)CC1	GLP1R inv ag 5µM
CC(=NNC(=S)N1CC2CCC(CC2)C1)c1ccccn1	HEK293 tox 6.3µM, GLP1R inv ag inconclusive (no result: p53 reactivator)
CN(C)CC/C=C1\c2ccccc2Sc2cc(F)c(Cl)cc21	HEK293 tox inconclusive, GLP1R inv ag 7.94µM (no result: p53 reactivator)
O=C(OCc1ccccc1)c1ccc(NCc2cc(O)ccc2O)cc1	HEK293 tox 5.01µM, GLP1R inv ag 7.08µM (no result: p53 reactivator)
CCC(C)Sc1ccc(-c2nc3ccc(C)cn3c2NCc2ccccc2)cc1OC (centres undefined)	GLP1R inv ag 2.82µM
CC(=O)NC12CC3CC(C1)CC(C(=O)N(C)Cc1cccc(Cl)c1Cl)(C3)C2	GLP1R inv ag inconclusive
N#CCC(=O)N/N=C\c1cccc(OC/C=C/c2ccccc2)c1	GLP1R inv ag 3.2µM
C=CCn1c(=O)c2c(nc(-n3nc(C)c(C)c3C)n2CC(=C)C)n(C)c1=O	LDHA block -32 (no result: ClpP mod, p53 reactivator, HEK293 tox, GLP1R inv ag, GLP-1R agonist)
COc1ccc(N(C(=O)/C=C\C(=O)Nc2ccc(C)cc2)C(C(=O)NCc2ccco2)c2ccc(C)cc2)cc1 (centres undefined)	GLP1R inv ag inconclusive (no result: p53 reactivator, GLP-1R agonist)
CC(C)c1ccccc1NC(=O)c1cccc(NC(=O)c2ccccc2)c1	GLP1R inv ag 10µM
O=C(CSc1nccnc1N1CCN(c2ccccc2)CC1)Nc1ccccc1Cl	none (no result: ClpP mod, p53 reactivator, HEK293 tox, GLP1R inv ag, GLP-1R agonist)
CN(Cc1ccc(Cl)c(Cl)c1)C(=O)CN1CCN(c2oc(-c3ccco3)nc2C#N)CC1	none (no result: ClpP mod, p53 reactivator, HEK293 tox, GLP1R inv ag, GLP-1R agonist)
O=C1CCCN1CCCN1CC(C(=O)N(CCO)Cc2ccccc2)CCC1=O (centres undefined)	ClpP mod 31.6µM
CCCC(=O)C1=C(O)C(C(=O)OC)C(C)(C)CC1=Nc1cccc2ccccc12 (centres undefined)	GLP1R inv ag 7.9µM
CCN1CCn2c3c(c4cc(C)ccc42)CCCC31 (centres undefined)	ClpP mod 28.2µM, GLP1R inv ag inconclusive
O=C(C[n+]1cccc(Br)c1)c1cc(Cl)ccc1Cl	none (no result: p53 reactivator, HEK293 tox, GLP1R inv ag, GLP-1R agonist)
COc1ccccc1OCC(=O)NCCSCc1ccccc1Cl	none
NC(=O)C1CCN(c2ccnc3cc(Cl)ccc23)CC1	none
COc1ccc(N2CCN(c3ncnc4scc(-c5ccc(C)cc5)c34)CC2)cc1	GLP1R inv ag 2µM (no result: ClpP mod)
C=C[C@@H]1c2cc(C)ccc2N(S(=O)(=O)c2ccc(C)cc2)[C@H](c2ccccc2)C1(C#N)C#N	none
COc1cc(/C=N\NC(=O)CC#N)ccc1OC/C=C/c1ccccc1	GLP1R inv ag 13µM
COc1ccc(C2NCCn3cccc32)cc1 (centres undefined)	GLP1R inv ag inconclusive
O=S(=O)(c1ccccc1)n1ccc(-c2cnc(-c3ccccc3)s2)n1	ClpP mod 14.1µM
Nc1ccccc1Sc1ccccc1[N+](=O)[O-]	none
Cc1c(C#N)c2ncnc(-c3ccccc3)c2n1-c1ccccc1	ClpP mod 35.5µM
Cc1[nH]nc2c1C1(CCN(Cc3ccccc3)CC1)C(C#N)=C(N)O2	none
Cc1ccc(CN2C(=O)c3ccccc3NC2c2ccccn2)cc1 (centres undefined)	none (no result: ClpP mod)
COc1ccc2[nH]c(=O)c(C(c3nnnn3CC3CCCO3)N3CCc4ccccc4C3)cc2c1 (centres undefined)	ClpP mod 32µM
CC(C)(C)Cc1c(-c2ccc(Cl)cc2)nc2ccc(Cl)cn12	GLP1R inv ag inconclusive (no result: p53 reactivator)
CC(=O)c1cccc(Nc2nc3ccccc3nc2NS(=O)(=O)c2ccccc2)c1	none (no result: ClpP mod, p53 reactivator, HEK293 tox, GLP1R inv ag, GLP-1R agonist)
CC(C)(C)C(=O)Nc1cc2nn(-c3ccccc3)nc2cc1Cl	ClpP mod 28µM
CCOC(=O)c1c(S(=O)(=O)N2CCN(c3cccc(C(F)(F)F)c3)CC2)c(C)n(C)c1C	none (no result: p53 reactivator, GLP-1R agonist)
Cc1ccc(C2C(C=Nc3c(C)n(C)n(-c4ccccc4)c3=O)=C(c3ccccc3)Oc3ccccc32)cc1 (centres undefined)	GLP1R inv ag 4µM
COc1ccc(-c2csc(-n3ncc(C(=O)O)c3C(F)(F)F)n2)cc1	none
CCOC(=O)NN1C(=O)c2ccccc2NC1c1ccccc1 (centres undefined)	ClpP mod 32µM
CC(C)=C1C(=O)NN(c2cccc(Cl)c2)C1=O	GLP1R inv ag 10µM
CCOC(=O)c1c(C)nc2sc(C(=O)Nc3ccc(C(C)=O)cc3)c(N)c2c1-c1ccc(OC)cc1	GLP1R inv ag 8.9µM
Cc1ccc(-n2ncc3c(SCc4ccccc4)ncnc32)cc1	ClpP mod 22.4µM, p53 reactivator inconclusive
CCCCC[C@@H](C)N1C[C@@H](COCc2ccccc2)Oc2cc(N3CC[C@H](O)C3)ccc2S1(=O)=O	GLP1R inv ag inconclusive (no result: p53 reactivator)
COC(=O)c1cc2ccccc2oc1=O	ClpP mod 20µM
CCN(CC)CCCNC(=O)CCc1c(C)n(CC)c2cc(-c3ccccc3OC)nn2c1=O	none
CCc1noc(C)c1C(=O)OCC(=O)Nc1ccc2c(c1)OCO2	none
CC(=O)c1ccc(N2CCN(C(=O)c3cn(Cc4ccccc4)nc3-c3cccnc3)CC2)c(F)c1	none
COc1ccc(CCn2c(=N)c(C(=O)NCc3ccco3)cc3c(=O)n4ccccc4nc32)cc1OC	none (no result: p53 reactivator)
O=C1OCCN1C(=O)[C@H]1[C@H](c2ccc([N+](=O)[O-])cc2)C(c2ccc(F)cc2)=NN1c1ccc(Br)cc1	GLP1R inv ag 10µM
Cn1c(-c2ccccc2)c(CCO)c2ccccc21	ClpP mod 28.2µM, GLP1R inv ag inconclusive
CCc1cc(C(c2ccc3c(c2)OCO3)N2CCN(C)CC2)c(NC(=O)c2ccco2)s1 (centres undefined)	none (no result: ClpP mod, p53 reactivator, HEK293 tox, GLP1R inv ag, GLP-1R agonist)
COc1ccc(C(C(=O)NC2CCCCC2)N(C(=O)CCl)c2cccc(Cl)c2)cc1 (centres undefined)	GLP1R inv ag 2.82µM
Cc1cc(=O)oc2cc(NC(=S)NCc3ccccn3)ccc12	none
O=C(CCC(=O)c1cccs1)c1cccs1	p53 reactivator inconclusive
Cn1c(Oc2ccc3c(c2)OCO3)nc2c1c(=O)n(Cc1ccccc1)c(=O)n2C	none
CCOc1ccc(/C=N/NC(=S)NC2CC3CC2C2C=CCC32)cc1 (centres undefined)	HEK293 tox inconclusive, GLP1R inv ag inconclusive (no result: ClpP mod)
CC1CCN(N=Nc2nc3c([nH]2)c(=O)n(C)c(=O)n3C)CC1	none (no result: ClpP mod, p53 reactivator)
COc1ccc(C(=O)Nc2cccc(C(C)=O)c2)cc1OC	none

Source: PubChem BioAssay
